In PubChem BioAssay (NCATS) one finds Potency data, which are given here for 15 compounds.

Each structure is given as a SMILES string. Records with an inconclusive call do not appear. A call without a number means that no potency is given here. Activity calls are given as the source filed them. Calls follow the shape of the dose curve; as a rule, active = well fitted inhibition curve with a large enough effect; inconclusive = small, poorly fitted or top-dose-only effect; inactive = no such curve, though single readings can be large or run the other way.
Potency is read from the fitted curve at half-maximal effect.

This assay in a line: qHTS for Inhibitors of the Aldehyde Dehydrogenase Family (ALDH1A2, ALDH1A3, ALDH2, ALDH3A1) (AID 2061307). Also: nearly all actives have a fitted effect of over 50% in size. As to Potency: test system not described further here. Conditions: ALDH inhibition qHTS; series mostly up to 50.3 µM. A general note: Quantitative high-throughput screening tests each substance at several concentrations.
Consider `OC[C@H]1O[C@@H](OCc2ccccc2)[C@H](O)[C@@H](O)[C@H]1O`, for which the Potency entry is “inactive”. Next, `CN1c2cc(C(=O)Nc3ccc(N4CCOCC4)cc3)ccc2C(=O)N2CCCCC21` (stereo not given): “inactive”; `Nc1c(Cc2ccc(S(N)(=O)=O)cc2)c(-c2ccccc2)nn1-c1nc(C(=O)O)co1`: “inactive”; `Cc1nc(SCCc2nc3ccccc3[nH]2)c2oc3ccccc3c2n1`: “inactive”. In the case of `CN(C)Cn1c(O)c(N=NC(=O)c2cccnc2)c2ccccc21` it was “inactive”; in that of `Cc1ccc(N2CCN(C(=S)c3ccc(-c4ccccc4[N+](=O)[O-])o3)CC2)cc1`, 3.57 µM (active); in that of `O=C(CSc1nnc(-c2ccccn2)o1)Nc1ccc2c(c1)OCCO2`, 11.3 µM (active).

Take `COc1ccc(-n2ccc(CNc3cccc(F)c3C#N)n2)cc1`: the Potency entry is “inactive”. As to `CC(C)c1ccc(-c2cc(-c3nn(-c4nc(C(=O)O)cs4)c(CC4CC4)c3Cc3ccc(S(N)(=O)=O)cc3)ccc2F)cc1`, the Potency is 1.12 µM (active). With `OCC1CCN(c2ccc3cc(Br)ccc3n2)CC1`, the Potency is 8.91 µM (active). As to `O=C(Nc1ncc(CN2CCOCC2)s1)c1ccc(-c2cccc([N+](=O)[O-])c2)o1`, the Potency was 28.2 µM (active). On to `COc1ccc(/C=C/c2onc(C)c2S(=O)(=O)N2CCC(C(=O)N3CCc4ccccc4C3)CC2)cc1`, for which the Potency entry is “inactive”. In the case of `Cc1ccc(-c2ocnc2C(=O)N(C)Cc2cccc(C(N)=O)c2)cc1` it was “inactive”; in that of `CCS(=O)(=O)c1nc(-c2ccc(Cl)cc2)cc(C(F)(F)F)n1`, 4.47 µM (active).

For `Cc1cc(Br)c2c(c1)/C(=C\C(=O)c1cccs1)C(=O)N2`, the Potency was 2.52 µM (active).
